Assay results reported in PubChem BioAssay (NCATS).
Several values for one entry are separate records, joined by “and”; a condition that tells them apart may be missing. Equal values may be shown once. Results filed as inconclusive are left out. A call without a number means that no potency is given here. Activity calls are given as the source filed them. Unless noted, calls come from the whole dose curve.

Key:
[1] = molecular target: Vitamin D3 receptor (Homo sapiens) (UniProt P11473); assay: qHTS assay for small molecule agonists of vitamin D receptor signaling (AID 588543)
Chain of Vitamin D3 receptor (Homo sapiens) (P11473 whole entry, looked up): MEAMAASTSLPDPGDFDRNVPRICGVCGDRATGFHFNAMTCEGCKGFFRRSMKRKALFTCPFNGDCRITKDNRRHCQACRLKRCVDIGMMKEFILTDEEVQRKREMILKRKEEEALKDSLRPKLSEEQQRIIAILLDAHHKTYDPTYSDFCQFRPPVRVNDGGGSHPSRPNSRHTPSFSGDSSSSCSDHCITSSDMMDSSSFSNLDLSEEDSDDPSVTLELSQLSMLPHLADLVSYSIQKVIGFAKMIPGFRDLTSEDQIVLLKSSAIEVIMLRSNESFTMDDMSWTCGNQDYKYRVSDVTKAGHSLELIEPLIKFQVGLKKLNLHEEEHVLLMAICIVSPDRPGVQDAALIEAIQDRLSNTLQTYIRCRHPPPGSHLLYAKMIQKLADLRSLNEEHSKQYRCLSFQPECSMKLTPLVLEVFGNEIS
Outline: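 GeneBLAzer VDR-UAS-bla HEK293T cells in 2% charcoal-stripped FBS medium were dosed with compound titrations for 16 h at 37 °C; CCF4 β-lactamase readout (405 nm ex, 460/530 nm em). EC50 and efficacy from Hill fits, normalized to 50 nM calcitriol (100%) and DMSO (0%).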

[2] = qHTS assay for small molecule agonists of retinoid X receptor alpha signaling (AID 588544); details: HEK293T RXRa-UAS-bla, beta-lactamase reporter, 18 h; 530 nm emission
[3] = molecular target: Retinoic acid receptor RXR-alpha (Homo sapiens) (UniProt P19793); assay: as above
Chain of Retinoic acid receptor RXR-alpha (Homo sapiens) (P19793 whole entry, looked up): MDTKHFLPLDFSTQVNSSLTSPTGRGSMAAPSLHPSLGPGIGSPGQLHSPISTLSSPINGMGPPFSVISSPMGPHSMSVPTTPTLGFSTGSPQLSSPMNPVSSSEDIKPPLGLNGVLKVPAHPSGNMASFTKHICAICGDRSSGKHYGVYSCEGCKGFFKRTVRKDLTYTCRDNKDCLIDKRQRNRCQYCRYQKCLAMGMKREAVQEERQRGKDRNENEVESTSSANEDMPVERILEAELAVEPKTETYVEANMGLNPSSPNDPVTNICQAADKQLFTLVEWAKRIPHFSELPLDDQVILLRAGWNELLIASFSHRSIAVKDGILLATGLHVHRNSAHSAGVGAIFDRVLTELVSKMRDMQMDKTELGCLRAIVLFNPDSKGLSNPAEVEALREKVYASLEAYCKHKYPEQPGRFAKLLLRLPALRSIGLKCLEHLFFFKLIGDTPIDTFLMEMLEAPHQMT

[4] = molecular target: Thyroid hormone receptor beta (Homo sapiens) (UniProt P10828); assay: qHTS assay for small molecule agonists of thyroid hormone receptor beta signaling (AID 588545)
Chain of Thyroid hormone receptor beta (Homo sapiens) (P10828 whole entry, looked up): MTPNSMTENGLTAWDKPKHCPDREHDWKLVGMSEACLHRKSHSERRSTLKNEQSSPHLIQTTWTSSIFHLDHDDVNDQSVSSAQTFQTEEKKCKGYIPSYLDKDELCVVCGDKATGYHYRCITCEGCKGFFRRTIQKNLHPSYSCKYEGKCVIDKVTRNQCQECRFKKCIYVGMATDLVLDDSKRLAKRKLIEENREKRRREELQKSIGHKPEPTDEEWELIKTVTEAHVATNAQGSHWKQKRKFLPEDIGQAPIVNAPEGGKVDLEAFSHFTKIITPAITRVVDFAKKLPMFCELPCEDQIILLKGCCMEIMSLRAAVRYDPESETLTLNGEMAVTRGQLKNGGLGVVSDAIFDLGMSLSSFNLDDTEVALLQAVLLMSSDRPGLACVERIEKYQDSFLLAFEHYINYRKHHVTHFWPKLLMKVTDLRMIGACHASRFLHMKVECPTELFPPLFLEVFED
Outline: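 In this cell-based screen, titrated compounds act on HEK 293 cells held in medium with 2% charcoal/dextran FBS, NEAA and pyruvate for 18 hrs at 37 C. Responses are expressed relative to T3 (10 nM) as 100% and basal DMSO as 0%.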

[5] = qHTS assay for small molecule antagonists of retinoid X receptor alpha signaling (AID 588546; active = well fitted inhibition curve with a large enough effect in the signal ratio, with a control signal flat, not every such curve was filed as active; the % refers to the signal ratio;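 note: cells stimulated with 9-cis-retinoic acid as agonist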); details: HEK293T RXRa-UAS-bla, beta-lactamase ratio, antagonist mode; measured here: W530 green channel, cytotoxicity proxy
Outline: (§1)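 Beta-lactamase reporter inhibition, read as CCF4 fluorescence ratio (ex 405, em 460/530 nm) after 2 h at RT. HEK293T UAS-bla cells, 2500/well, were stimulated with 9-cis-RA at 500 or 100 nM final alongside test compound for 18 h at 37 C.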

[6] = molecular target: Retinoic acid receptor RXR-alpha (Homo sapiens) (UniProt P19793); assay: as above; details: HEK293T RXRa-UAS-bla, beta-lactamase ratio, antagonist mode
Outline: as §1

[7] = molecular target: Voltage-gated inwardly rectifying potassium channel KCNH2 (Homo sapiens) (UniProt Q12809); assay: qHTS Assay for Small Molecule Inhibitors of the Human hERG Channel Activity (AID 588834; active = well fitted inhibition curve with a large enough effect;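 note: top concentration of the series differs between compounds; lower thallium flux fluorescence means stronger hERG block; nearly all actives have a fitted effect of over 50% in size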)
Chain of Voltage-gated inwardly rectifying potassium channel KCNH2 (Homo sapiens) (Q12809 whole entry, looked up): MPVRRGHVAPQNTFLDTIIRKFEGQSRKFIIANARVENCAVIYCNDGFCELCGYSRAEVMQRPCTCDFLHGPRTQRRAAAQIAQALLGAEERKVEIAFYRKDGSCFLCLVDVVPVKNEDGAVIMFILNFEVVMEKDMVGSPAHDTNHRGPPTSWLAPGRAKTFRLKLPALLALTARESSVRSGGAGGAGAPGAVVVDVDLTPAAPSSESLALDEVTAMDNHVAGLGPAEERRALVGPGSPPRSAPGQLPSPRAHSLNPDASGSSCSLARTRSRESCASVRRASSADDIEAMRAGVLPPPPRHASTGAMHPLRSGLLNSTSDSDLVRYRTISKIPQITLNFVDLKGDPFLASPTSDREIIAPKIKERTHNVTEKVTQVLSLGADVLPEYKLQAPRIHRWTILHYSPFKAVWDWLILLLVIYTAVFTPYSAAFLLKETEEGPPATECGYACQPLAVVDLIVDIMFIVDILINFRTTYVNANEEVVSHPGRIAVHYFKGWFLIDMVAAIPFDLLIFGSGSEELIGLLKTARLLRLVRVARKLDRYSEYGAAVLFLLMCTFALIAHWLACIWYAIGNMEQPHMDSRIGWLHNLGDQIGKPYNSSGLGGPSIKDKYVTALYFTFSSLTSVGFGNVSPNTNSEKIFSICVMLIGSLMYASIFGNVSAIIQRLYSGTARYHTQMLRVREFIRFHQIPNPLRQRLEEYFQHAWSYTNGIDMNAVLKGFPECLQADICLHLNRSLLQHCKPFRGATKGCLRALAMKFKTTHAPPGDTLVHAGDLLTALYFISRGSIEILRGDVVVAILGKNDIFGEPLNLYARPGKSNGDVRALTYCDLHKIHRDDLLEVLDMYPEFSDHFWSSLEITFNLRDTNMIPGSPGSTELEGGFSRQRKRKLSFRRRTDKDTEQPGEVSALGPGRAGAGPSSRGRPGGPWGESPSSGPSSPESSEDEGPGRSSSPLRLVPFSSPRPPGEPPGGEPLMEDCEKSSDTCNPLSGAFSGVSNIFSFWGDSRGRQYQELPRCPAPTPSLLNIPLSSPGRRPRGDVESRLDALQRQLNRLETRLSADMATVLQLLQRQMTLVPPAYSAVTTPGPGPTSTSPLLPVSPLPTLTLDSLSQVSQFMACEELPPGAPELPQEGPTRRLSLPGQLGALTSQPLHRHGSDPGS
Outline: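 In hERG-transduced U2OS cells, dye-loaded for 1 hr at room temperature in dark, test compounds incubated 10 min at 37 °C before thallium stimulation. AC50 values derived by Hill modelling of concentration-response.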

[8] = molecular target: Luciferin 4-monooxygenase (Photinus pyralis) (UniProt P08659); assay: Biochemical firefly luciferase enzyme assay for NPC (AID 624030; active = well fitted inhibition curve with a large enough effect;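 note: purified P. pyralis luciferase at 10 nM with luciferin and ATP substrate; series mostly up to about 59 µM; nearly all actives have a fitted effect of over 70% in size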)
Chain of Luciferin 4-monooxygenase (Photinus pyralis) (P08659 whole entry, looked up): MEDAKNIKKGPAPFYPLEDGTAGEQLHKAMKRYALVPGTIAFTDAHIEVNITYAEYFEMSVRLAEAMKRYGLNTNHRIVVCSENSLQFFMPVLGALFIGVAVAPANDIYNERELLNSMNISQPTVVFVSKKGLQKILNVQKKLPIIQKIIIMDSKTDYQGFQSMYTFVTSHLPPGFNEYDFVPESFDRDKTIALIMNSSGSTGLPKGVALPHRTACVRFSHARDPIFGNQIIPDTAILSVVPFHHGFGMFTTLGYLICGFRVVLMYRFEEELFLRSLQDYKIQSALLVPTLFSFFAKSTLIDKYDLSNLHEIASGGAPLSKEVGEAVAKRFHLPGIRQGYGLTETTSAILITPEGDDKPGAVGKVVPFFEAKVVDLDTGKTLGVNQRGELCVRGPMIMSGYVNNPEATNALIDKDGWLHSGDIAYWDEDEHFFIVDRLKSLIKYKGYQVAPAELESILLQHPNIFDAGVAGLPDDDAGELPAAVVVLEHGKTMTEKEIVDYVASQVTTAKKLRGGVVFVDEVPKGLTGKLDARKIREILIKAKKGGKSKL
Outline: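 Counter-screen for direct inhibition of the luciferase enzyme by approved-drug library compounds, run at 10 nM enzyme in 50 mM Tris acetate (final). Luminescence was read within 5 min of enzyme-buffer addition and normalized to PTC124 versus DMSO (0%).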

[9] = molecular target: Thyroid hormone receptor beta (Homo sapiens) (UniProt P10828); assay: qHTS assay for small molecule antagonists of thyroid hormone receptor beta signaling (AID 588547; active = well fitted inhibition curve with a large enough effect in the signal ratio, with a control signal flat, not every such curve was filed as active; the % refers to the signal ratio;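 note: cells stimulated with 0.4 nM T3 agonist during compound exposure; series mostly up to about 77 µM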); details: TR-UAS-bla HEK293, beta-lactamase ratio, antagonist mode, 18 h
Outline: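 TR-UAS-bla GripTite HEK293 cells in 2% charcoal/dextran FBS medium were preincubated 4 h at 37 C, given compound (0.59 nM to 92 uM) plus 0.4 nM T3 (final) for 18 h, then CCF4 for 2 h at RT; Hill fit gave IC50.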

[10] = molecular target: Peroxisome proliferator-activated receptor gamma (Homo sapiens) (UniProt P37231); assay: qHTS assay for small molecule antagonists of peroxisome proliferator-activated receptor gamma signaling (AID 588537; active = well fitted inhibition curve with a large enough effect in the signal ratio, with a control signal flat, not every such curve was filed as active; the % refers to the signal ratio;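 note: reporter cells co-stimulated with 50 nM rosiglitazone agonist during compound treatment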)
Chain of Peroxisome proliferator-activated receptor gamma (Homo sapiens) (P37231 whole entry, looked up): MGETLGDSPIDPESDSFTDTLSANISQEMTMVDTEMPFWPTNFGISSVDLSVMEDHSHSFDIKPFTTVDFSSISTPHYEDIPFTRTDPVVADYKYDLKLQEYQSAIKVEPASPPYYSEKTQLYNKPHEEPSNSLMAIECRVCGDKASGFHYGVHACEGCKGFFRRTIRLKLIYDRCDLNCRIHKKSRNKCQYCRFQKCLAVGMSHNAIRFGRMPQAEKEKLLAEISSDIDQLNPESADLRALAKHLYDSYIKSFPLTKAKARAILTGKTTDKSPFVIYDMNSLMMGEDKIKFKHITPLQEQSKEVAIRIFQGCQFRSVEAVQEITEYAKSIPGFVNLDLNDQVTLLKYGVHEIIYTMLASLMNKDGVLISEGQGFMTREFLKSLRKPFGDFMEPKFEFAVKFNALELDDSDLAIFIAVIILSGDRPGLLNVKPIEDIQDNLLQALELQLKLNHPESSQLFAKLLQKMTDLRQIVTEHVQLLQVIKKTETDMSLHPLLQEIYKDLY
Outline: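 Compounds are tested as concentration series for inhibition of rosiglitazone-driven (50 nM) reporter expression in GeneBLAzer PPAR-gamma-UAS-bla HEK293 cells. After 16 h at 37 C, CCF4 substrate is added for 2 h at room temperature and blue/green fluorescence is measured.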

SMILES	outcome [1]	max response [2]	outcome [3]	outcome [4]	max response [5]	max response [6]	Potency [7]	Potency [8]	activity change % (negative = inhibition) [9]	outcome [10]
COc1ccc(O)cc1	inactive	-5.99%	inactive	inactive	-9.24%	-8.57% (inactive)	inactive	inactive		
C=CCNC(N)=S	inactive	14.7%	inactive	inactive	-1.13%	-16.9% (inactive)	inactive	inactive	-17.1% (inactive)	
O=C1c2cccc(O)c2C(=O)c2c(O)cccc21	inactive						inactive	inactive	-11.3% (inactive)	inactive
O=C(OOC(=O)c1ccccc1)c1ccccc1		-15.8%	inactive	inactive	-16.7%	10.6% (inactive)	inactive	inactive		inactive
Cc1ccc(C(C)C)c(O)c1	inactive	-0.0487%	inactive	inactive	-9.5%	-24.5% (inactive)		inactive	-7.05% (inactive)	
CC(=O)OCC(COC(C)=O)OC(C)=O	inactive	-12.6% and -13.8%	inactive	inactive	-8.38%	4.6% (inactive)	inactive	inactive	-1.64% (inactive) and -0.0126% (inactive)	inactive
CCCC(O)C(CC)CO (centres undefined)		-0.667%	inactive	inactive	-4.1%	8.72% (inactive)	inactive	inactive	10.7% (inactive)	
CC(=O)Nc1ccc(C(=O)O)cc1		-5.85%	inactive	inactive	-6.58%	1.7% (inactive)	inactive	inactive	2.92% (inactive)	inactive
CC(=O)Nc1cccc(O)c1		11%	inactive	inactive	-5.06%	5.72% (inactive)	inactive	inactive	8.82% (inactive)	
CCCCCCCCCCCCCCCCC(C(=O)O)C(O)(CC(=O)O)C(=O)O (centres undefined)							inactive			
Cc1cc(O)cc(C)c1Cl		-3.04%	inactive	inactive	-7.57%	1.2% (inactive)	inactive	inactive	6.71% (inactive)	inactive
CC(=O)Nc1ccccc1	inactive	-17.4%	inactive	inactive	-2.29%	-0.837% (inactive)	inactive	inactive	8.98% (inactive)	inactive
CCCCCC(N)=O	inactive	-21.2%	inactive	inactive	-2.91%	-2.1% (inactive)	inactive	inactive	-10.5% (inactive)	inactive
COC(=O)c1ccc(O)cc1	inactive	3.58%	inactive	inactive	-19.3%	-10.5% (inactive)	inactive	inactive	-5.41% (inactive)	inactive
Nc1ccc(S(=O)(=O)c2ccc(N)cc2)cc1		9.37%	inactive	inactive	-11.9%	-26.2% (inactive)	inactive	inactive	-17.4% (inactive) and -7.69% (inactive)	inactive
CCCCOC(=O)c1ccc(N)cc1	inactive	8.21%	inactive	inactive	-1.8%	-25.6% (inactive)	inactive			
CCCCCCCC(=O)OCC(COC(=O)CCCCCCC)OC(=O)CCCCCCC	inactive	-2.18%	inactive	inactive	-12.4%	4.61% (inactive)	inactive	inactive	-4.42% (inactive)	
FC(F)(F)C(Cl)Br (centres undefined)		-10.5%	inactive	inactive	-1.63%	-3.82% (inactive)		inactive	8.04% (inactive)	inactive
Cc1cc(=O)[nH]c(=S)[nH]1	inactive	-2.22%	inactive	inactive	-3.7%	1.44% (inactive)	inactive	inactive	15.5% (inactive)	inactive
Cc1cc(C)nc(NS(=O)(=O)c2ccc(N)cc2)n1		-3.23% and 6.31%	inactive	inactive	1.53% and -6.64%	-0.622% (inactive) and -18.2% (inactive)	inactive	inactive	-2.95% (inactive) and 11.9% (inactive)	
CC[N+](CC)(CC(=O)Nc1c(C)cccc1C)Cc1ccccc1	inactive	-1.28%	inactive		-13%	-2.97% (inactive)	inactive	inactive		inactive
CCN(CC)C(=O)c1cccc(C)c1	inactive	-4.92% and 6.96%	inactive		-0.756% and -2.65%	0.203% (inactive) and -8.17% (inactive)	inactive	inactive	-13.1% (inactive)	inactive
Cc1c(N(C)C)c(=O)n(-c2ccccc2)n1C	inactive	-14.4% and -18.2%	inactive	inactive	-6.41% and -1.97%	-3.15% (inactive) and -4.34% (inactive)		inactive	-16.1% (inactive) and 15.3% (inactive)	
